# Experimental data from PubChem BioAssay AID504941 (Broad Institute, 2011).
# The whole screen tested about 1,200 compounds, of which about 170 (14%) were called active. No rule for the calls is given here. These entries were drawn from the full list. Measured potencies and affinities stand elsewhere.
# Test: twin-arginine translocation blockade, bacterial reporter – cherry-pick, set 2, plate reader, dose response (AID 504941)
# Settings: E. coli Tat transport reporter; series mostly up to 38 µM
row,SMILES,outcome
1,CC1=NCC(C)c2c1[nH]c1ccccc21 (stereo not given),inactive
2,Cc1cccc(/C=N/NC(=O)c2cc(C3CC3)nc3ccccc23)n1,inactive
3,O=C(NCc1ccccc1)C(=O)NCC1OCCN1S(=O)(=O)c1ccc([N+](=O)[O-])cc1 (stereo not given),inactive
4,Cc1noc(C)c1COC(=O)c1cccc(S(=O)(=O)N2CCOCC2)c1,inactive
5,C#CCOCCOCCOCCNc1nc(N2CCN(C(=O)Cn3cc(CC(C)O)nn3)CC2)nc(N2CCN(C(=O)[C@H](CCCCN)n3cc(CCCC)nn3)CC2)n1 (stereo not given in full),inactive
6,COc1cccc(-n2c(SCc3ccccn3)nc3c(c2=O)SCC3)c1,inactive
7,Cc1ccc2cccc(OCC(=O)N3CCc4ccccc43)c2n1,inactive
8,COc1ccc(CCNC(=O)/C=C/c2ccco2)cc1OC,inactive
9,COc1ccccc1N1CCN(c2nc(-c3ccccc3)cc(C(F)(F)F)n2)CC1,inactive
10,Cc1ccccc1OCC(=O)Nc1nnc(-c2ccncc2)s1,inactive
11,NC1C2CN(c3nc4c(cc3F)c(=O)c(C(=O)O)cn4-c3ccc(F)cc3F)CC12 (stereo not given),inactive
12,CSc1cccc(NC(=O)CN(C)S(=O)(=O)c2cnc[nH]2)c1,inactive
13,O=C(N/C(=C/c1ccccc1)C(=O)N1CCCCC1)c1ccc(Br)o1,inactive
14,COc1ccc(OC)c(C(=O)CSc2nnc(-c3cccs3)o2)c1,inactive
15,COc1cccc(NC(=O)c2ccc3c(SCC(=O)O)c4c(nc3c2)CCCC4)c1,inactive
16,CC(C)OC(=O)c1nn2c(C(F)(F)F)cc(-c3ccco3)nc2c1Cl,inactive
17,O=C(Nc1ccc(Br)cc1)C1CC(O)CN1C(=O)Oc1ccccc1 (stereo not given),inactive
18,CCOc1ccc(NC(C(=O)Nc2cccc(C(C)=O)c2)c2ccccc2)cc1 (stereo not given),inactive
19,O=C(NC1CC1)c1ccc(N2CCCCC2)c([N+](=O)[O-])c1,inactive
20,COc1cc2cc(CN(CCO)S(=O)(=O)c3ccccc3Cl)c(=O)[nH]c2cc1OC,inactive
